We go through 51 compounds from PubChem BioAssay AID686979 (National Center for Advancing Translational Sciences (NCATS), 2013).

Screen size: about 420,000 compounds; about 50,000 (12%) were called active. Inconclusive results (about 26%) are left out. Calls come from the whole dose curve; as a rule, active = well fitted inhibition curve with a large enough effect; inconclusive = small, poorly fitted or top-dose-only effect; inactive = flat fitted curve, though single readings scatter. Only a selection was taken, and actives are over-represented in it overall.
% is set by controls: 0 for no effect and ±100 for the full control effect; potency is the fitted concentration of half-maximal effect.

This assay in a line: qHTS for Inhibitors of human tyrosyl-DNA phosphodiesterase 1 (TDP1): qHTS in cells in presence of CPT. Note: nearly all actives have a fitted effect of over 55% in size. To be noted: chicken DT40 Tdp1-/-;hTDP1 cells + 20 nM CPT, ATP luminescence, 48 h; series mostly up to 46.2 µM; activity change, negative = growth inhibition: at the top concentration. The gist of the method:
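Chicken DT40 Tdp1-/- cells complemented with human TDP1, 400 cells/well, exposed to compounds plus 20 nM camptothecin for at least 48 h at 37 C; viability read as ATP content by CellTiter-Glo luminescence.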
Background: Quantitative high-throughput screening tests each substance at several concentrations.
In the case of `NS(=O)(=O)c1cccc(NC(=O)COC(=O)/C=C/c2ccco2)c1`, the “activity change, negative = growth inhibition” value was 1.47% (inactive).
Same read-out and setting: the figure for `CC(OC(=O)CN1C(=O)COc2ccccc21)C(=O)NCc1ccc(F)cc1` (stereo unspecified) is -15.2% (inactive); for `COc1ccccc1C1C(C(=O)N2CCCCC2)=C(C)Nc2nc3ccccc3n21` (stereo unspecified) it is -13.4% (inactive); for `CCOc1ccc(NC(=O)C2CCCN(C(=O)Nc3ccccc3)C2)cc1` (stereo unspecified) it is 0.551% (inactive).
On the same count and under the same terms, the value for `Cc1ccc(S(=O)(=O)NCCC(=O)NC2CCN(Cc3ccccc3)CC2)cc1` was -19.8% (inactive); that for `COc1ccccc1C(=O)NC(CCSC)C(=O)NNC(=O)c1csc(N2CCOCC2)n1` (stereo unspecified) was -12.3% (inactive).
On to `NC(=O)c1sc(-c2ccsc2)cc1N`, for which the “activity change, negative = growth inhibition” value is 3.43% (inactive).
`Cc1ccc(Nc2nnc(SC(C)C(=O)NC3CC3)s2)cc1` (stereo unspecified): the “activity change, negative = growth inhibition” value was -20.3% (inactive).
On the same count and under the same terms, the figure for `CC(=O)c1ccc[n+](C(C)CCC(C)[n+]2cccc(C(C)=O)c2)c1` (stereo unspecified) is 22.8% (inactive); for `COc1ccc(-c2nc3n(c(=O)c2C#N)CCS3)c(OC)c1` it is 1.35% (inactive).
For the compound `O=C(c1cccs1)N1C[C@H](n2cc(C3CC3)nn2)[C@@H](O)C[C@@H]1c1ccccc1`, the “activity change, negative = growth inhibition” value was -0.33% (inactive).
Same read-out and setting: the value for `Cc1ccc(Cl)cc1NC(=O)C1CCCN(c2cnccn2)C1` (stereo unspecified) was -25.9% (inactive); that for `C[C@H](CO)N1C[C@H](C)[C@@H](CN(C)S(=O)(=O)c2ccc(Oc3ccccc3)cc2)OCc2cn(nn2)CCCC1=O` was -16.1% (inactive).
For `O=C(NCC(O)c1nc2ccccc2[nH]1)c1ccc(Br)cc1` (stereo unspecified), the “activity change, negative = growth inhibition” value was -11.6% (inactive).
Still for that read-out and setting: the figure for `CCOC(=O)Nc1ccc2c(c1)N(C(=O)CCN1CCN(CCO)CC1)c1ccccc1CC2` is -0.457% (inactive); for `COc1ccccc1CNC(=O)COc1ccc(C)nc1[N+](=O)[O-]` it is -22.6% (inactive); for `C[C@H](NC(=O)c1nc[nH]c1C(=O)NCC(=O)OC(C)(C)C)c1ccccc1` it is 19.7% (inactive).
Regarding `Cc1csc(/N=C/N(C)C)c1C#N`, the “activity change, negative = growth inhibition” value was 8.34% (inactive).
Still for that read-out and setting: the value for `CCc1cccc(NC(=S)N(CCN(C)C)C2CCN(C(C)C)CC2)c1` was -24% (inactive); that for `Cc1cn(C)c(=O)n(C)c1=O` was 8.57% (inactive).
`Fc1ccc(-n2c(Cc3ccccc3)nnc2SCc2nc(-c3ccc(Cl)cc3)no2)cc1`: the Potency was 13 µM (active).
`COc1ccc(S(=O)(=O)NCC(c2ccc(N(C)C)cc2)N2CCCC2)cc1` (stereo unspecified): the “activity change, negative = growth inhibition” value is -7.81% (inactive).
Still for that read-out and setting: the figure for `CN(NC(=O)C1CC(=O)N(c2ccccc2)C1)C1=NS(=O)(=O)c2ccccc21` (stereo unspecified) is 8.09% (inactive); for `CCCCCNC(=O)c1cccnc1SCC(=O)Nc1ccccc1OC` it is -16.8% (inactive); for `Cc1ccc(-n2c(-c3ccc(Cl)cc3)n[nH]c2=S)cc1` it is -2.68% (inactive).
As for `Nc1nc(SCc2cccc(Br)c2)n[nH]1`, the “activity change, negative = growth inhibition” value was -13.6% (inactive).
In the case of `CN1CCN(c2ccc(NC(=O)c3ccccc3)cc2)CC1`, the “activity change, negative = growth inhibition” value is 0.495% (inactive).
As for `CC(C)CCN1CCN=C1N(C)C`, the “activity change, negative = growth inhibition” value is 0.633% (inactive).
`CCCCNC(=O)C(C)N(CCN(C)C)C(=O)CCCN1C(=O)NC(c2ccc(Cl)cc2)C(C(=O)OCc2ccccc2)=C1C` (stereo unspecified): the Potency is 20.6 µM (active).
As for `Cc1ccc(-n2nc(C)c(C(=O)O)c2-n2cccc2)cc1`, the “activity change, negative = growth inhibition” value was -5.51% (inactive).
On to `CC(=O)NN=C(C)c1ccc(NC(=O)C2CC2)cc1`, for which the “activity change, negative = growth inhibition” value was -93.7% (inactive).
Same read-out and setting: the figure for `O=C(c1ccccc1Cl)N(Cc1ccccc1F)N1C(=O)CCCC1=O` is 1.6% (inactive).
For `COc1ccc(NS(=O)(=O)c2cccc(C(=O)NCCc3ccc(S(N)(=O)=O)cc3)c2)cc1`, the “activity change, negative = growth inhibition” value is -12.7% (inactive).
Take `CCc1nnc(NS(=O)(=O)c2ccc(NC(=O)c3cccc(OC(F)(F)C(F)F)c3)cc2)s1`: the “activity change, negative = growth inhibition” value is 6.34% (inactive).
On the same count and under the same terms, the figure for `O=C(Nc1cccnc1Oc1ncnc2cc(Cl)ccc12)c1ccc(F)cc1` is 8.31% (inactive).
Consider `CCCNC(=O)c1ccc(N2CCC3(CC2)CC(c2ccc(Cl)cc2)=NO3)c([N+](=O)[O-])c1`, for which the Potency was 23.1 µM (active).
`CC(=O)N[C@@H](C)C(=O)N1CCC(n2nccc2NC(=O)CCCc2ccccc2)CC1`: the “activity change, negative = growth inhibition” value is 7.97% (inactive).
The same measure, in the same setting: the figure for `CCCCn1c(N)c(N(CCC(C)C)C(=O)c2ccc(COc3ccccc3)o2)c(=O)[nH]c1=O` is -4% (inactive).
For `CCOC(=O)C(=Cc1ccccc1)C(=O)c1ccccc1`, the Potency is 18.4 µM (active).
`CC(C)Sc1nnc([C@H](Cc2ccccc2)NC(=O)OC(C)(C)C)o1`: the “activity change, negative = growth inhibition” value was 9.14% (inactive).
On the same count and under the same terms, the figure for `O=C(NCCc1ccc(Cl)cc1)C1CCCN1C(=O)NCc1ccccc1` (stereo unspecified) is -19.2% (inactive).
Regarding `COC(=O)c1scc(-c2ccc(C)cc2)c1S(=O)(=O)Nc1cc(Cl)c(OC)cc1OC`, the Potency was 13 µM (active).
For `C=CCC[C@H](Cc1ccc(F)cc1)C(=O)OC[C@H](C)NC(=O)[C@H](CC=C)CC(=O)N(CCO)Cc1ccccc1`, the Potency was 14.6 µM (active).
As to `CCCn1nnnc1NCc1ccc(CC)cc1`, the “activity change, negative = growth inhibition” value was -1.3% (inactive).
In the case of `CC(=O)Nc1cnc(-c2ccc(O)cc2C)cn1`, the Potency is 9.2 µM (active).
Turning to `C=CC[C@@H](CC(=O)N[C@H](CO)Cc1ccccc1)C(=O)N[C@@H](COC(=O)[C@@H](CC=C)Cc1ccc(F)cc1)Cc1c[nH]c2ccccc12`, the Potency is 16.4 µM (active).
As to `COc1ccc(-c2nn(CC(=O)NC3CCCC3)c3c2cnc2ccc(F)cc23)cc1`, the “activity change, negative = growth inhibition” value is -6.97% (inactive).
On the same count and under the same terms, the figure for `CN(C(=O)CSc1nnc(-c2c[nH]c3ccccc23)o1)C1CCS(=O)(=O)C1` (stereo unspecified) is 0.592% (inactive); for `CN1CCC(N(C)C(=O)c2ccc(Cl)c(S(=O)(=O)Nc3ccc(Cl)cc3)c2)CC1` it is -15% (inactive).
Turning to `CC(=O)Nc1ccc(/C=N/NC(=O)c2cccs2)cc1`, the “activity change, negative = growth inhibition” value is -3.1% (inactive).
For the compound `c1csc(-c2nnc(COc3ncnc4sccc34)o2)c1`, the “activity change, negative = growth inhibition” value was -2.84% (inactive).
